This note sets out measurements from PMC7862700, “An all-to-all approach to the identification of sequence-specific readers for epigenetic DNA modifications on cytosine”.

Assay in all cases: DAPPL (digital affinity profiling via proximity ligation, sequencing); 10 mM Tris-HCl pH 7.5, 50 mM NaCl, 1 mM DTT, 4% glycerol, room temperature, 30 min; GST-TFs on glutathione beads, 16-mer random dsDNA library, 0.1% formaldehyde crosslink after washing; high values mean tight binding
What all share (conditions): protein: recombinant; tags: N-terminal GST; dsDNA, one strand shown

For one assay, the target named is T1, FLI1 (Homo sapiens, UniProt Q01543 1-452).
T1 sequence: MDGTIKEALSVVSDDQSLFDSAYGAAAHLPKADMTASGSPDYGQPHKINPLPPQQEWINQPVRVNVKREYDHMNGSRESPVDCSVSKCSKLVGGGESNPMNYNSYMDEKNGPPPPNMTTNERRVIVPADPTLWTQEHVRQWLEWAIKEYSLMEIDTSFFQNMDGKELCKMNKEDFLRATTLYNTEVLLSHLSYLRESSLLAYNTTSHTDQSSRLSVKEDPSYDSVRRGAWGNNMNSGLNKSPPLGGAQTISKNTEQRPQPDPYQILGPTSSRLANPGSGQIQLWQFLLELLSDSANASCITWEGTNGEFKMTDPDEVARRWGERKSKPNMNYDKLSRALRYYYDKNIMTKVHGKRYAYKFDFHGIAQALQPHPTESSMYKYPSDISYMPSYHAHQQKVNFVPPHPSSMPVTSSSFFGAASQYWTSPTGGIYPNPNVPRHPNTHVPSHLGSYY
The essentials: (§1)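 A tag-only sample was pooled with DNA-barcoded human transcription factors that had been expressed in yeast as GST fusions and captured on glutathione beads. The pools were incubated for 30 min at room temperature with 200 nmole of a random double-stranded 16-mer DNA library in Tris/NaCl/DTT/glycerol buffer, then washed, crosslinked with 0.1% formaldehyde, proximity-ligated (BsaI/T4 ligase, 1 h, 37 °C), PCR-amplified and sequenced on an Illumina NextSeq500. Binding signal is each hexamer's read frequency for a factor divided by its frequency for the tag-only sample.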

Another assay concerns the target T2, ELK1 (Homo sapiens, UniProt P19419 1-428).
T2 sequence: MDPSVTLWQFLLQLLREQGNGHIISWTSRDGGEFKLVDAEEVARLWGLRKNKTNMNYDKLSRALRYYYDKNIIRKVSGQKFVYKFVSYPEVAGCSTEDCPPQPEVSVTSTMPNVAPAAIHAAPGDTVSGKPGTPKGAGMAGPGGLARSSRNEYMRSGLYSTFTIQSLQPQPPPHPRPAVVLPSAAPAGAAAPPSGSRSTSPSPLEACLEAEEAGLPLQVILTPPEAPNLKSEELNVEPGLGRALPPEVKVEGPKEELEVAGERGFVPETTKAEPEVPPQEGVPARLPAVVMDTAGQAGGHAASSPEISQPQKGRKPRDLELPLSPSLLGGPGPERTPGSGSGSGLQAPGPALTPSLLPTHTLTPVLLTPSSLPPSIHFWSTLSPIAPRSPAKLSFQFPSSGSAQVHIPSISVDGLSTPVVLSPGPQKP
In short, it runs like this: as §1

Another assay concerns the target T3, GABPA (Homo sapiens, UniProt Q06546 1-454).
T3 sequence: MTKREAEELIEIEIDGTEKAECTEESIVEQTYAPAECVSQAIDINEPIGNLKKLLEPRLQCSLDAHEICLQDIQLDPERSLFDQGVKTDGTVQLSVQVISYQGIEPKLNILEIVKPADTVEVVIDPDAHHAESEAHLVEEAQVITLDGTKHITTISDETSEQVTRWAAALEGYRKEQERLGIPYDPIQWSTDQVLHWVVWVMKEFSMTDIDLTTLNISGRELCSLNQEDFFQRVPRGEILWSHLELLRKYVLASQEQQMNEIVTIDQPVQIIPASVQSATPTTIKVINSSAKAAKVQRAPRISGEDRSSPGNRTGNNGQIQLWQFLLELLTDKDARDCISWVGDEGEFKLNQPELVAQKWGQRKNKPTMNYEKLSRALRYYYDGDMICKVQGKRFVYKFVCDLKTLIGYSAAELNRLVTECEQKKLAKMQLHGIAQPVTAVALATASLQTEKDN
In short, it runs like this:
as §1

The target in a further assay is T4, ERG (Homo sapiens, UniProt P11308 1-479).
T4 sequence: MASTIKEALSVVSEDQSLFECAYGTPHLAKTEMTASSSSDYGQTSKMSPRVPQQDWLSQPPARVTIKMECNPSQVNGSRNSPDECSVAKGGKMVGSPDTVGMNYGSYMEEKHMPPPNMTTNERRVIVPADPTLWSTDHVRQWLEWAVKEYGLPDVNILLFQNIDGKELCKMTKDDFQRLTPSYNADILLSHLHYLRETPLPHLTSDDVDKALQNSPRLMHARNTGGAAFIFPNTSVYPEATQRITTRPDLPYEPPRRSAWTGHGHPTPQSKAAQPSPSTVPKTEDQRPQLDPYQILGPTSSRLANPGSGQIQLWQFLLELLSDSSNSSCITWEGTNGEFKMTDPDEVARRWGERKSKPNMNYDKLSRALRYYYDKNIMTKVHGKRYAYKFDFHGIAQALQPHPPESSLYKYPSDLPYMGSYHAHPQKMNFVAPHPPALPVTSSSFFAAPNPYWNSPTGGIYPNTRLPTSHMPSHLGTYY
In short, it runs like this: as §1

A further assay concerns the target ELF1 (Homo sapiens, UniProt P32519 1-619). In short, it runs like this: as §1
The target in another assay is T5, EHF (Homo sapiens, UniProt Q9NZC4 1-300).
T5 sequence: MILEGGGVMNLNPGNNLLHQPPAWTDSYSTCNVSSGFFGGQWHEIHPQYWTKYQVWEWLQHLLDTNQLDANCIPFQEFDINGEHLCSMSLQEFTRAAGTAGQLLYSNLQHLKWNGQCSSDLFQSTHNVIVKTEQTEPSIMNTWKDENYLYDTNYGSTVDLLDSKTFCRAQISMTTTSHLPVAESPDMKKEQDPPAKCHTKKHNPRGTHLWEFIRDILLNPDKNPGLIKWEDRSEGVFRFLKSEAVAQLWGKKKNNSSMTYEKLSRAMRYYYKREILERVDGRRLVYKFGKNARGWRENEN
The essentials: as §1

In another assay the target is SPIB (Homo sapiens, UniProt Q01892 1-262). The essentials: as §1
Sequence of SPIB (Q01892 whole entry): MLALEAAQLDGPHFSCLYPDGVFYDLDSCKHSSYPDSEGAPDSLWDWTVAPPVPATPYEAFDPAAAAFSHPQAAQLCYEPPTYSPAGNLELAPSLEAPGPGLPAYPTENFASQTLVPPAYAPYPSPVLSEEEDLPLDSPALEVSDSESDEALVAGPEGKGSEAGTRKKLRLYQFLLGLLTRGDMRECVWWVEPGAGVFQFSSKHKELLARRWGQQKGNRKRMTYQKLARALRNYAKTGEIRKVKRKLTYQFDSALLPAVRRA
The target in a further assay is T6, FEV (Homo sapiens, UniProt Q99581 1-238).
T6 sequence: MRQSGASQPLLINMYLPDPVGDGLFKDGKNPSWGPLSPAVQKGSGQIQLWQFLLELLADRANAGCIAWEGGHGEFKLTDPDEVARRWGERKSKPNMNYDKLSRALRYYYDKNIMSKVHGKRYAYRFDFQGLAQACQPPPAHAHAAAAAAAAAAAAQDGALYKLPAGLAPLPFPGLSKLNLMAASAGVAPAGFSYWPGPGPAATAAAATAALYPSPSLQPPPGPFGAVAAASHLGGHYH
The essentials:
as §1

The next assay concerns the target ETV5 (Homo sapiens, UniProt P41161 1-510). The essentials:
as §1

In another assay the target is T7, SPIC (Homo sapiens, UniProt Q8N5J4 1-248).
T7 sequence: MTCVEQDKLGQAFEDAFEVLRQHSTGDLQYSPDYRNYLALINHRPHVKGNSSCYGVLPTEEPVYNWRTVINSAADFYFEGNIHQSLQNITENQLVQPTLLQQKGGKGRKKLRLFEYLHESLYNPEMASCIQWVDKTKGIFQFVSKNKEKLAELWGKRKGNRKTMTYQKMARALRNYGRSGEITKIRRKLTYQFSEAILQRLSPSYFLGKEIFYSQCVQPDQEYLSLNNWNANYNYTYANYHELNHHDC
In short, it runs like this:
as §1

In a further assay the target is ETV1 (Homo sapiens, UniProt P50549 1-477). The essentials:
as §1

The target in another assay is T8, ERF (Homo sapiens, UniProt P50548 1-548).
T8 sequence: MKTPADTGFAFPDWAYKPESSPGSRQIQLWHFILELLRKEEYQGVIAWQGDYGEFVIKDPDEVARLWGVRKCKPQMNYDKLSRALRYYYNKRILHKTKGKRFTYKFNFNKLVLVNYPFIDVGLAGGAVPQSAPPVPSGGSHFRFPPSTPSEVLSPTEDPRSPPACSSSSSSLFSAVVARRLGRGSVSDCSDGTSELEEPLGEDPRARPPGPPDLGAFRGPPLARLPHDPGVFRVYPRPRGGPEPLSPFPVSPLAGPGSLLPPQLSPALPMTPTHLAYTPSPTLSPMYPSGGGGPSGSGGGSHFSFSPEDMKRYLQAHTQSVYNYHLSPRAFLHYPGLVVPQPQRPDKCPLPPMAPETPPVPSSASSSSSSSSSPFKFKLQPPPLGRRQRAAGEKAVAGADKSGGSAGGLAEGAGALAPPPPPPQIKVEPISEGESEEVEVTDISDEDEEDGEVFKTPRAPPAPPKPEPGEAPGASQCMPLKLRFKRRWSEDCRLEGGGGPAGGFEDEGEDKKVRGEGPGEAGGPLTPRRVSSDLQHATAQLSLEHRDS
The essentials: as §1

A further assay addresses T9, ETV3L (Homo sapiens, UniProt Q6ZN32 1-361).
T9 sequence: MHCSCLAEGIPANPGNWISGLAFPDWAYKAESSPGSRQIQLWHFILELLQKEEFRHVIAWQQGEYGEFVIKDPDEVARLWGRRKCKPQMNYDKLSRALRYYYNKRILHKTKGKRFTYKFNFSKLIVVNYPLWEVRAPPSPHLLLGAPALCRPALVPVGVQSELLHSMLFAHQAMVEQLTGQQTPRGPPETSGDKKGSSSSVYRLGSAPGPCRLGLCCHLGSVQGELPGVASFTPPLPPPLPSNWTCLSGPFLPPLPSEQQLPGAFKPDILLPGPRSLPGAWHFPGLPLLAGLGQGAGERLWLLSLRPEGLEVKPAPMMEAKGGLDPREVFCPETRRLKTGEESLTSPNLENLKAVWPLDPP
In short, it runs like this:
as §1

A further assay has as its target T10, ETS2 (Homo sapiens, UniProt P15036 1-469).
T10 sequence: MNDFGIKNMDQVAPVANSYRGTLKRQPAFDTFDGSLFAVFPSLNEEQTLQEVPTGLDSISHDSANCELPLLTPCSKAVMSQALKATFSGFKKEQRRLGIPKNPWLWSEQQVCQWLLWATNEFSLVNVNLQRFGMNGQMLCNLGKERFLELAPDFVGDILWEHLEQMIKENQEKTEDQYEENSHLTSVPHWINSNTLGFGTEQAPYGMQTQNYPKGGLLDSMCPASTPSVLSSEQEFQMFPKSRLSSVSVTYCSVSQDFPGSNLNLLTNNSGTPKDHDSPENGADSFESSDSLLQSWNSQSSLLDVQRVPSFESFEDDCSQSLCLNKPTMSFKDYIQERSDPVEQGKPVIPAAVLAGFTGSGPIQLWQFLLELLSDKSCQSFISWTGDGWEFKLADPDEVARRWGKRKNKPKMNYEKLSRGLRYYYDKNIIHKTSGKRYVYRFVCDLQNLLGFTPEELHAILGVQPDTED
In short, it runs like this:
as §1

The target in the next assay is T11, SPDEF (Homo sapiens, UniProt O95238 1-335).
T11 sequence: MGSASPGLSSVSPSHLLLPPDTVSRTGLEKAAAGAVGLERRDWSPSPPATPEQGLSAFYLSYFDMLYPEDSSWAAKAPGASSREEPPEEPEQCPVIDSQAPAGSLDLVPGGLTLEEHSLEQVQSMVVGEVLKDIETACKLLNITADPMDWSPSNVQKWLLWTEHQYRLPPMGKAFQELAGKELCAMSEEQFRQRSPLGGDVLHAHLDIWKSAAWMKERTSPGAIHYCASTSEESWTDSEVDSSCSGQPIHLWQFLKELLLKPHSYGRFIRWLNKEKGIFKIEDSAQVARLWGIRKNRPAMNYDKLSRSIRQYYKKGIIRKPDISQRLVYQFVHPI
In short, it runs like this: as §1

In the next assay the target is T12, ETV3 (Homo sapiens, UniProt P41162-2 1-143).
T12 sequence: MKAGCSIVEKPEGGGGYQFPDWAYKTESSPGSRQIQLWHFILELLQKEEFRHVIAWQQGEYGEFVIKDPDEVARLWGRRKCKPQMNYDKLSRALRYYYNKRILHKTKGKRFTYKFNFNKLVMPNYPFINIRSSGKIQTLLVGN
In short, it runs like this: as §1

For the next assay, the target named is ETV6 (Homo sapiens, UniProt P41212 1-452). In short, it runs like this: as §1
Sequence of ETV6 (P41212 whole entry): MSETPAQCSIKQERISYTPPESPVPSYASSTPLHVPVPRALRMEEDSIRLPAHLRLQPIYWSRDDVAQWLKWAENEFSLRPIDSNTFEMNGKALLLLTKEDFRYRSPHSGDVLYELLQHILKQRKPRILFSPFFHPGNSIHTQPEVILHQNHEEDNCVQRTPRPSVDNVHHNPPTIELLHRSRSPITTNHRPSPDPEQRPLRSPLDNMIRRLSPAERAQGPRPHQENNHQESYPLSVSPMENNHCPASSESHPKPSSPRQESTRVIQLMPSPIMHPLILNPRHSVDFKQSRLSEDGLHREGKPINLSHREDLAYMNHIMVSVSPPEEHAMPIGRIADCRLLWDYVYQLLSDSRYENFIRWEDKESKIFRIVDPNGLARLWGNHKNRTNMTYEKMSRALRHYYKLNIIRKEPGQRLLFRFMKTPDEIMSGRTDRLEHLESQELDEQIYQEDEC

Sequence of ELF1 (P32519 whole entry): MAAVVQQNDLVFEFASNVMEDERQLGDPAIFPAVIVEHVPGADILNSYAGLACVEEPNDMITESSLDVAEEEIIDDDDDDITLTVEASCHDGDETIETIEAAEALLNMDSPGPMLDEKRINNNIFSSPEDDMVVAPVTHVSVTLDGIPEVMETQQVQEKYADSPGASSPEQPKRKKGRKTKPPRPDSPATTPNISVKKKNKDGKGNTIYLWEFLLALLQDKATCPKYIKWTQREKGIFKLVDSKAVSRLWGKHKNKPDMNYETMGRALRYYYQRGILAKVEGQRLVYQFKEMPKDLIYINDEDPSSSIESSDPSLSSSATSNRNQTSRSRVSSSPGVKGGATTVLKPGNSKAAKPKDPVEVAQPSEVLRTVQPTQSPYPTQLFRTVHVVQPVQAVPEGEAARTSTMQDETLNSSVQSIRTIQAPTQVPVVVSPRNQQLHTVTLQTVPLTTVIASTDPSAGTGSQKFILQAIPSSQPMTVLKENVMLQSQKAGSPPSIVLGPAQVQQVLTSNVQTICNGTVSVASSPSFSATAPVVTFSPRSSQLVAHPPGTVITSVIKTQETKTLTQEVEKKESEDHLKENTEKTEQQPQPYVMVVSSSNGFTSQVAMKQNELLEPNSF
Sequence of ETV5 (P41161 whole entry): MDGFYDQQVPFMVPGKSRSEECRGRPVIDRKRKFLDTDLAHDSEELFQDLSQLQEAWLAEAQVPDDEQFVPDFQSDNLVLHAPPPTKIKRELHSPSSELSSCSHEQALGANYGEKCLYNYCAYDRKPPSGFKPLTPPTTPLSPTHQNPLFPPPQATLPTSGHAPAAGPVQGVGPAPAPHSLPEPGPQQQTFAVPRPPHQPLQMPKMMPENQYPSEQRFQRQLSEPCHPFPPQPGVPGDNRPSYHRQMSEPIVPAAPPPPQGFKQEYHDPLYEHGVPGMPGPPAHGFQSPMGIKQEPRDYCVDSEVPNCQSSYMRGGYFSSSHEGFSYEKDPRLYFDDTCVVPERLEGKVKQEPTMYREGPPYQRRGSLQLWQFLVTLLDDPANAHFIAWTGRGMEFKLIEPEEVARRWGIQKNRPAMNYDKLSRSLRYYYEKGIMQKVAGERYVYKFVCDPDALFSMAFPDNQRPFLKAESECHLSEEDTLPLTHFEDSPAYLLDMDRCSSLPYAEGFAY
Sequence of ETV1 (P50549 whole entry): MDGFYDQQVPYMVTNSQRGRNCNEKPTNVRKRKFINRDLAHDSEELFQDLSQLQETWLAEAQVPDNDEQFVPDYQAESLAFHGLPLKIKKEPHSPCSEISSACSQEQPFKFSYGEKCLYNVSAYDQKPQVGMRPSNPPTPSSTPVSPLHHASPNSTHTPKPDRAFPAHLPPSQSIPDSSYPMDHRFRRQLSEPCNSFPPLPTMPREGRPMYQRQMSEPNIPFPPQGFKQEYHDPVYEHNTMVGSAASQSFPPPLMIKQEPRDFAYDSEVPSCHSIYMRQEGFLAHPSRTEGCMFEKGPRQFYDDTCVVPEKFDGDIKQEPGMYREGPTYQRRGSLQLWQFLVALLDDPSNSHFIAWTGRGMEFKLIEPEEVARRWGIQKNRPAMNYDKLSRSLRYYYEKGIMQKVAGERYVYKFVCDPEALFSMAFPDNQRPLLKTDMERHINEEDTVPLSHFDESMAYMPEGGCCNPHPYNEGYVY

Take CAACCG: the binding signal with FLI1 was 1.11 fold enrichment (6-mer frequency, TF over GST control); in the assay with ELK1 it was 1.13 fold enrichment (6-mer frequency, TF over GST control); with GABPA, 1 fold enrichment (6-mer frequency, TF over GST control); in the assay with ERG it was 1.11 fold enrichment (6-mer frequency, TF over GST control); with ELF1, 1.03 fold enrichment (6-mer frequency, TF over GST control); with EHF, 1.06 fold enrichment (6-mer frequency, TF over GST control). The binding signal in the assay with SPIB is 1.15 fold enrichment (6-mer frequency, TF over GST control); in the assay with FEV it was 1.28 fold enrichment (6-mer frequency, TF over GST control); with ETV5, 1.03 fold enrichment (6-mer frequency, TF over GST control); in the assay with SPIC, 1.02 fold enrichment (6-mer frequency, TF over GST control); with ETV1, 1.06 fold enrichment (6-mer frequency, TF over GST control); in the assay with ERF it was 1.03 fold enrichment (6-mer frequency, TF over GST control). Moreover, the binding signal with ETV3L is 1.09 fold enrichment (6-mer frequency, TF over GST control); in the assay with ETS2 it was 1.11 fold enrichment (6-mer frequency, TF over GST control); with SPDEF, 1.15 fold enrichment (6-mer frequency, TF over GST control); with ETV3 it was 1.08 fold enrichment (6-mer frequency, TF over GST control); in the assay with ETV6, 1.13 fold enrichment (6-mer frequency, TF over GST control).
